Assay results as given in PubChem BioAssay (NCATS).
A number with no mark means an inactive call. Inconclusive results are not listed. Calls of active or inactive are those of the source. The call rests on the fitted dose curve; in most records, active means well fitted curve in the direction sought with a large enough effect; inconclusive means small, poorly fitted or top-dose-only effect, or another doubt; inactive means no such curve, though single readings can be large; an effect the other way counts as inactive or inconclusive.

tested on: not listed separately; test: Primary fluorescence-based thiol-reactive (MSTI) qHTS assay for identification of artifact compounds. (AID 1845221); conditions: MSTI thiol-reactivity probe, 1 h; series mostly up to 53.8 µM; activity change, negative = thiol reactive: at the top concentration; further: nearly all actives have a fitted effect of over 65% in size; further: potency means the concentration at half of the fitted maximal effect;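 on activity change, negative = thiol reactive: thiol-reactive compounds lower the probe fluorescence signal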
Summary of the method: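 qHTS titration of compound; 4 uM MSTI, PBS pH 7.4, 2% DMSO; 1 h RT, dark; fluorescence 525/598 nm; normalized to Acetyl-MSTI and MSTI; 4-parameter Hill fit.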

SMILES | activity change, negative = thiol reactive | Potency
CCn1c(=O)c(-c2ccc(Cl)cc2Cl)cc2cnc(Nc3ccc(N4CCNCC4)c(F)c3)nc21 | -19.4% | 
CNc1nc(Nc2ccc(C(=O)N3CCOCC3)cc2OC)nc2[nH]cc(Cl)c12 |  | 1.68 µM (active)
COc1ccccc1-c1ccc(-c2cn(C(=O)N3CCCCC3Cc3ccccc3)nn2)cc1 (stereo not given) | 79.9% | 
C=C1C(=O)O[C@@H]2C3C(=C(C)[C@@H](O)[C@@H](OC(=O)/C(=C/C)COC(C)=O)[C@@H]12)C(=O)[C@H]1O[C@@]31C (stereo not given in full) | -5.28% [at 25.6 µM] | 
Cc1cc(C(=O)Nc2cc(Nc3ccc4c(/C=C/c5ccccn5)n[nH]c4c3)ccc2F)n(C)n1 |  | 11.9 µM (active)
N#Cc1ccc(COc2ccc(-c3cccc4nc(NC(=O)C5CC5)nn34)cc2)cn1 | 41.1% | 
COc1cc(CN(CCN)C(=O)c2cccs2)ccc1OCc1ccccc1 | 13.1% | 
C=C1C(=O)O[C@@H]2C(OC(=O)/C(C)=C\C)/C(C)=C\C(=O)/C=C(\C)C[C@H](O)[C@@H]12 (stereo not given in full) | -17.9% | 
CCOC(=O)c1csc(Nc2ccc(Cl)cc2)n1 | 137% | 
CNc1nc(NCc2ccc(NS(C)(=O)=O)cc2Cl)cc(-c2ccccn2)n1 | 130% | 
CC(=O)O[C@H]1CC2C(COC(=O)CC(C)C)=CO[C@@H](OC(=O)CC(C)C)C2[C@]12CO2 (stereo not given in full) | 0.124% [at 25.6 µM] | 
CCCN(CCc1ccsc1)C1CCc2c(O)cccc2C1 (stereo not given) | 16.2% | 
O=C(Nc1ccc(Cl)cc1)Nc1cccc(-c2cccc(N3CCCC3)n2)c1 | 7.76% | 
O=C(O)C1=CO[C@@H](O[C@@H]2O[C@H](CO)[C@@H](O)[C@H](O)[C@H]2O)[C@@H]2C(CO)=CC[C@H]12 | -20% | 
C/C=C(\C)C(=O)O[C@H]1C=C(CO)C(=O)[C@H](OC(C)=O)[C@H]1C(C)C | 16.4% | 
Cc1ccc(O)cc1Nc1ccnc(Nc2cccc(C(N)=O)c2)n1 | -15% | 
COC1CCN(c2cccc(-c3cc(NC(C)=O)nc(-n4nc(C)cc4C)n3)n2)CC1 | -28.5% | 

SMILES | activity change, negative = thiol reactive | Potency
Nc1nc2c(cnn2CCCc2ccc(O)cc2)c2nc(-c3ccco3)nn12 | -12.9% | 
O=C(Nc1ccc(-c2ccc(Cl)c(Cl)c2)cc1)C1=C(O)c2ccccc2S(=O)(=O)N1 | 2.21% | 
CC(C)c1ccc(-c2cc(=O)c3ccccc3o2)cc1 | -17.3% | 
Nc1nc2c(nc(Br)n2[C@@H]2O[C@@H]3COP(=O)(O)O[C@H]3[C@H]2O)c(=O)[nH]1 | 3.81% | 
CC(=O)O[C@@H]1[C@@H](O)[C@H](O[C@@H]2[C@@H](O)[C@@H](O)[C@H](O[C@H]3[C@H](O[C@H]4[C@H](O[C@H]5CC[C@@]6(C)C(CC[C@]7(C)C6CC=C6[C@@H]8CC(C)(C)CC[C@]8(C(=O)O)CC[C@]67C)[C@]5(C)CO)O[C@H](CO)[C@@H](O)[C@@H]4O)OC[C@@H](O)[C@@H]3O)O[C@H]2C)OC[C@H]1O (stereo not given in full) | 377% [at 11.5 µM] | 
CC(C)Nc1nc(Nc2ccccc2)nc(-c2ccccc2)n1 | 136% | 
O=C(Nc1ccc2[nH]nc(-c3ccncc3)c2c1)[C@@H]1CCN(CC(=O)N2CCN(c3ccc(-c4ncccn4)cc3)CC2)C1 | 32.2% | 
O=C(O)c1cccc(-c2ccc(-c3cn(C(=O)N4CCCCC4Cc4ccccc4)nn3)cc2)c1 (stereo not given) | 288% | 
CN(C)Cc1ccc(-c2cnn3c(-c4cccc(NC(=O)c5cccc(C(F)(F)F)c5)c4)ccnc23)cc1 | 89.1% | 
O=C(Nc1nnc(-c2ccc3c(c2)OCCO3)o1)C1CCCCC1 | 13.6% | 
O=C(NCCN1CCC(n2c(=O)[nH]c3ccccc32)CC1)c1ccc2ccccc2c1 | 56.6% | 
COc1ccccc1C(=O)Nc1cccc(NC(=O)c2cccc(C)c2)c1 | 390% | 
COc1cc2c(cc1O)C1(Cc3ccc4c(c3C1O)OCO4)[N+](C)([O-])CC2 (stereo not given) |  | 5.21 µM (active)
COc1ccc2nc(-c3cc(OC)c(OC)c(OC)c3)cc(C(=O)NCC(=O)Nc3ccc(C(C)=O)cc3)c2c1 | 380% | 
c1ccc(-c2cnn3cc(-c4ccc(OCCN5CCOCC5)cc4)cnc23)cc1 | 71.3% | 
NCC1CCN(c2nccc(-c3ccc4ccccc4c3)n2)CC1 | 53.3% | 

tested on: Nanoluciferase (engineered Oplophorus gracilirostris luciferase); test: Primary Nanoluciferase (NLuc) qHTS assay for identification of artifact compounds. (AID 1845222); conditions: NLuc-conditioned medium, Nano-Glo luminescence, 5 min; series mostly up to 54.1 µM; activity, negative = inhibition: at the top concentration;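 further: NLuc secreted into diluted conditioned medium of S16 cells; 0% = DMSO and -100% = no enzyme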
Summary of the method: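 qHTS format, against NLuc in S16 cell-conditioned medium. Nano-Glo substrate 1:100 was added after 15 min at room temperature. Luminescence was taken after a further 5 min.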

SMILES | activity, negative = inhibition [%]
CCn1c(=O)c(-c2ccc(Cl)cc2Cl)cc2cnc(Nc3ccc(N4CCNCC4)c(F)c3)nc21 | 0
CCOc1ccc(-n2c([C@@H](C)N(Cc3cccnc3)C(=O)Cc3ccc(OC(F)(F)F)cc3)nc3ncccc3c2=O)cc1 | -7.14
